Compound activity (PubChem)
dFosB activator: activators of mouse delta FosB homodimer; purified delta FosB, TAMRA-CDK5 oligo fluorescence polarization; percent of positive-control signal above neutral wells; P13346; 340,000 compounds, 0.99% hits; activation, % at 25 µM;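 active means mean activation above about 17%, with every replicate also reaching it, limit read from the data, passing the limit was not always enough; inconclusive means only one of the two conditions met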
Target sequence (P13346 whole entry, looked up): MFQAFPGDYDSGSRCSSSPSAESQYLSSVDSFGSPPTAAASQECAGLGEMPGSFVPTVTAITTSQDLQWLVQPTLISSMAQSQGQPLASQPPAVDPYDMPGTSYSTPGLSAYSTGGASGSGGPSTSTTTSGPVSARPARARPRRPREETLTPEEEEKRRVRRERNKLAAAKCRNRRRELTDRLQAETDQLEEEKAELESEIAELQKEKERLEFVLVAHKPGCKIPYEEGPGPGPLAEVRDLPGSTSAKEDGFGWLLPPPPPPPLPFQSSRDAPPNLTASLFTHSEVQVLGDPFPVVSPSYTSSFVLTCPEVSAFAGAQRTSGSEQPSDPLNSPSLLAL
Platelet DG rel: platelet dense granule release activity | inhibition, %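 (compounds screened at 7.5 µM in platelet-rich plasma)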 | human platelet-rich plasma, SFLLRN dense granule ATP release, luminescence | 300,000 compounds, 0.22% hits;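 active means mean replicate score, as percent of positive control, at or above 50; inconclusive means mean below 50 but at least one replicate at or above 50; inactive means mean and every replicate below 50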
HSF1 activator: increases HSF-1 driven luciferase reporter signal; NIH3T3-HGL HSF-1 luciferase reporter, MG132, 8 h; 100% = twice DMSO control signal; activation, % at 9 µM; 300,000 compounds, 1.7% hits; AID 504408;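 active means mean replicate activation of at least 50% with a set share of replicates each reaching 50%; inconclusive means only one of those two conditions met; inactive means mean below 50% and too few replicates reaching it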
HSP90 inh: HSP90 refolding inhibition in rabbit reticulocyte lysate; luciferase refolding luminescence, 3 h; inhibition, % at 5.6 µM; 290,000 compounds, 0.91% hits;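 active means inhibition above the screen-wide mean plus 3 SD, computed separately per campaign, cut at about 16% in these data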;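 further: inhibitors lower the luminescence because luciferase stays unfolded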
MPTP block: inhibitors of mitochondrial permeability transition pore; 360,000 compounds, 1.4% hits; isolated mouse mitochondria, Ca2+ swelling absorbance, 30 min; inhibition, % at 10 µM;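 active means inhibition of 50% or more, scaled per plate between neutral and stimulator controls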
HSF1 inh: HSF1 inhibition; NIH3T3-HGL HSE-luciferase, MG132-induced, luminescence 8 h; active compounds read low; 300,000 compounds, 0.77% hits; activity change, negative = inhibition, % at 7.5 µM (by protocol);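 active means more than half of replicate wells show activity change below -50%, luminescence cut by over half; inconclusive means some wells, but at most half, below -50%; inactive means no replicate well below -50%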;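 further: luciferase reports HSF-1 transcriptional activity via heat shock element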
Large screens that a line does not name were inactive. The list is not random: actives were taken first. Their share in the collection is about 4.9%.

COCCN(CCOC)c1nc(-c2ccc(C)cc2)nc2ccccc12	HSF1 activator 193
CCOC(=S)SCC(=O)Nc1nccs1	Platelet DG rel inconclusive, HSF1 activator 114.8
Cc1ccc(C)c2[nH]c(=O)c(CN(Cc3cccs3)C(=S)NCc3ccco3)cc12	HSF1 activator 77
O=C(O)CC1SC(=O)N(Cc2ccccc2)C1=O (stereo not given)	HSF1 inh -89
O=C(Nc1ccc(-c2cn3ccccc3n2)cc1)c1cccs1	none
COc1ccc(OCC(O)Cn2c(=N)n(Cc3ccccc3)c3ccccc32)cc1 (stereo not given)	none
COc1ccc(OC)c(C2=NS(=O)(=O)N(C)C(C(=O)Nc3ccc(F)cc3F)=C2)c1	none
CCN(c1ccccc1)S(=O)(=O)c1ccc(Cl)c(C(=O)NCC2CCCO2)c1 (stereo not given)	none
O=C(/C=C/c1ccccc1)Nc1cccc(C(=O)O)c1	HSP90 inh 89, HSF1 inh -78
COc1ccc(-c2nn(-c3ccccc3)cc2/C=C(\CC(=O)O)c2nc3ccccc3s2)cc1OC	HSF1 inh -70
S=C(NCC1CCCCC1)Nc1cccnc1	none
O=C(N=Nc1c(O)[nH]c2ccccc12)c1cc(-c2cccs2)[nH]n1	dFosB activator 71
Cc1cccc[n+]1CC(=O)c1ccc(NC(=O)c2ccccc2)cc1	none
Cc1cc(-c2nc3ncccc3o2)ccc1NC(=S)NC(=O)C(C)C	HSF1 activator 51.8
C/C=C1\COC(C(=O)NCc2ccccc2)(C(F)(F)F)C=C1C=C1CCCCC1 (stereo not given)	HSF1 activator 71 (no result: HSP90 inh)
Cc1cccc(NC(=O)CCCNC(=O)c2ccc(Cl)cc2)n1	Platelet DG rel 54.1
COc1ccccc1CNC(=O)CN1C(=O)NC(c2ccccc2)(c2ccccc2)C1=O	none (no result: Platelet DG rel, HSF1 activator, HSP90 inh, HSF1 inh)
CCOC(=O)N1CCC(N2Cc3cccc(C(=O)Nc4ccc(N(CC)CC)cc4C)c3C2=O)CC1	none
CC[C@@H](C)[C@H](NC(=O)Cc1c(C)c2cc3c(C)c(C)oc3c(C)c2oc1=O)C(=O)O	HSF1 inh -70
CC1Cc2ccccc2N1Cc1ccc([N+](=O)[O-])cc1 (stereo not given)	none
Cc1ccc(NC(=O)C(=O)c2ccc(C)cc2)cc1	HSF1 activator 61.2
O=C(O)CCC(=O)N1CCN(S(=O)(=O)c2ccc3ccccc3c2)CC1	none
CC1CCC(NC(=O)c2nn(C)c3c2CSc2ccccc2-3)CC1 (stereo not given)	none
O=[N+]([O-])c1ccc(O)c(C=Nc2ccc3c(c2)OCCO3)c1	HSF1 inh -64
O=C(N=Nc1c(O)[nH]c2ccccc12)c1cc(-c2ccc(F)cc2)n[nH]1	dFosB activator 63
Cc1cn2c(N)c(/C=C3\C=Nc4ccccc43)c(=O)nc2s1	dFosB activator 18.8
CC(=O)Nc1cc(C(=O)N2CCc3ccccc3C2)ccc1Sc1ccc(Cl)cc1	none
Oc1ccccc1CNc1ccc2c(c1)OCCO2	none
COc1ccc(-c2cn(-c3ccc(C)cc3C)c(=O)[nH]2)cc1OC	none
COc1ccc(C)cc1-n1nnnc1SCC(=O)NC1CCS(=O)(=O)C1 (stereo not given)	none (no result: Platelet DG rel, HSF1 activator, HSP90 inh, HSF1 inh)
CCC(C)c1ccc(NC(=O)c2c([N+](=O)[O-])cnn2CC)cc1 (stereo not given)	none
CCc1cc(=O)[nH]c(SCC(=O)Nc2ccc3c(c2)OCCO3)n1	none (no result: HSP90 inh)
Cc1cccnc1Nc1nc(-c2ccccn2)cs1	HSF1 activator 350
C(=N\c1ncnc2sccc12)/NOCc1ccccc1	none
COc1ccc(/C=C/C(=O)NC(=S)NNC(=O)c2c(-c3ccccc3)noc2C)cc1	none
CCCOC1CCCN(C(=O)CCc2nnc(CCCCc3ccccc3)o2)C1 (stereo not given)	HSF1 activator 55.6
CCOc1ccccc1NC1=C(OC)C(=O)C(Nc2ccccc2OCC)=C(OC)C1=O	none (no result: Platelet DG rel, HSF1 activator, HSP90 inh, HSF1 inh)
COc1ccc(CCC(=O)OCC(=O)NC2CCCC2)cc1OC	none (no result: dFosB activator, Platelet DG rel, HSF1 activator, HSP90 inh, HSF1 inh)
Cc1cccnc1Nc1nc(-c2ccccc2)cs1	HSF1 activator inconclusive
CN(C)c1ccc(C(C[N+](=O)[O-])c2c(N)n(C)c(=O)n(C)c2=O)c(F)c1C#N (stereo not given)	HSF1 activator 66
COC(=O)c1ccc(CSc2ncnc3c2oc2ccccc23)o1	HSF1 activator 113
Fc1cc2[nH]c(=S)[nH]c2c(Br)c1N1CCSCC1	none
COc1ccc(S(=O)(=O)Nc2ccc3c(c2)OCCO3)cc1OC	none
COc1ccc(CCCNC(=O)C2Cc3c(-c4ccc(NC(C)=O)cc4)ccnc3O2)cc1 (stereo not given)	none (no result: dFosB activator, Platelet DG rel, HSF1 activator, HSP90 inh, HSF1 inh)
CCOC(=O)C1=NN(C(=O)c2ccccc2)C(O)(c2ccc(C)cc2)C1 (stereo not given)	HSF1 activator 318
c1ccc(OCc2cc(-c3ccccc3)no2)cc1	HSF1 activator 61
Cc1cc(NC(=O)c2ccc(Cl)cc2)cc(C)c1OCC(=O)N1CCOCC1	HSF1 activator 54
COC(=O)c1ccccc1-c1c2ccc(=N)cc-2oc2cc(N)ccc12	dFosB activator 88.0 (no result: Platelet DG rel, HSF1 activator, HSP90 inh, HSF1 inh)
O=S1(=O)C=C(Sc2nc3ccccc3s2)c2ccccc21	HSF1 inh -87 (no result: dFosB activator, MPTP block)
COC(=O)[C@@H](Cc1c[nH]c2ccccc12)NC(=O)c1ccc2c(c1)OCO2	HSF1 activator 70
O=C(O)CN1C(=O)/C(=C\c2cc(Br)ccc2OCc2ccc(Cl)cc2)SC1=S	none
Cc1ccc(S(=O)(=O)n2ccc(=O)[nH]2)cc1	HSF1 inh -68
CCOC(=O)COc1coc(CN2CCN(c3ccccc3)CC2)cc1=O	none
CN(C)c1nc(N)nc(CSc2nnnn2-c2ccc(F)cc2)n1	HSF1 activator 60
Cc1cc(N/N=C/c2ccc([N+](=O)[O-])o2)nc2ccccc12	HSF1 activator 65
O=C(Nc1ccc(Cl)cc1Cl)C1=Cc2ccccc2OC1	HSF1 activator 52.6
CCc1cc2c(Sc3nc4ccccc4s3)ncnc2s1	HSF1 activator 99
CCCC(=O)N(CCN1CCOCC1)c1nc2c(OCC)cccc2s1	none
Cc1noc(C)c1C(=O)N1CCC1(C)C(=O)NS(=O)(=O)c1cccc(F)c1 (stereo not given)	none (no result: dFosB activator, Platelet DG rel, HSF1 activator, HSP90 inh, HSF1 inh)
O=C1c2ccccc2NC(c2ccc3c(c2)OCO3)N1O (stereo not given)	none
Clc1ccc(-c2cn3c(n2)SCC3)cc1	HSF1 activator 58
Cc1cccc(C)c1Nc1nnc(SCc2cc([N+](=O)[O-])cc3c2OCOC3)s1	HSF1 activator 99
CCOc1ccccc1N1CCN(CC(=O)NC(C)c2ccccc2)CC1 (stereo not given)	HSF1 inh -61
CCNC(=S)N/N=C/c1cccc(OCc2c(F)cccc2Cl)c1	none
O=C(Cc1nc2ccccc2[nH]1)c1ccc(Br)cc1	HSF1 activator 101
Cc1cc(C)c(S(=O)(=O)NCCSCc2ccco2)c(C)c1	none (no result: Platelet DG rel, HSF1 activator, HSP90 inh, HSF1 inh)
Cc1ccc(NC(=S)NC2CCCC2)c(C)c1	none
COc1ccc(NC(=O)C2=Cc3ccccc3OC2)cc1	none
Nc1ccc(-c2nc3ccc(N)cc3[nH]2)cc1	none
CN(C)S(=O)(=O)n1cc(/C=C(\NC(=O)c2ccccc2F)C(=O)N2CCCCC2)c2ccccc21	none (no result: dFosB activator, Platelet DG rel, HSF1 activator, HSP90 inh, HSF1 inh)
Cc1ccc(-c2ccc(=O)[nH]n2)cc1	HSF1 activator 55.3
COc1ccc(S(=O)(=O)N2C(=O)/C(=C3\SC(N)=NC3=O)c3ccccc32)cc1	dFosB activator 24 (no result: HSF1 activator, HSF1 inh)
Cc1cc(C(=O)Nc2nc3c(s2)CCCC3)cs1	none
